# According to PubChem BioAssay (NCI):
# About 83,000 compounds went through this panel and 20% of them were active in at least one assay; those are over-represented in the sample as a whole.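 Note: values are percent growth. 100 is the growth of untreated cells, values between 100 and 0 indicate rising inhibition; between -100 and 0 indicates cell death.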 Values without a mark were called inactive. Active and inactive are the calls of the source. Rule for the calls: active = growth percent below 10; inactive = the rest.
# Test system: MDA-MB-468 breast
# Assay: NCI-60 one-dose screen, 48 h (100 = growth as untreated, 0 = no growth, -100 = all killed)
# Details: 10 µM unless noted
row,Compound,growth
1,CN1CCN(Cc2ccc(NC(=O)c3cncc(C#Cc4cnc5ccc(N6CCSCC6)nn45)c3)cc2C(F)(F)F)CC1,-74.2% (active)
2,COc1ccc(Cn2cc(C#N)c(N)c2C(C)=O)cc1,102%
3,CN(C)c1ncnc2c1cnn2C,106%
4,O=C(Nc1cccc(C(=O)N2CCc3ccc(Cl)cc32)c1)c1ccco1,-0.651% (active)
5,CCN(CC)CCOc1ccc(NC(=O)C(C(C)C)N2C(=O)/C(=C/c3ccc(Br)cc3)SC2=S)cc1 (stereo unspecified),63.2%
6,Nn1c(=O)c(=O)[nH]c2c(cnn2-c2ccccc2)c1=O,105%
7,COc1cc(-c2nn(-c3cccc(NC(=O)c4cccc(C(F)(F)F)c4)c3)cc2-c2ccncc2)ccc1Cl,-19.4% (active)
8,COc1cc(OC)cc(-c2ccc(-c3ccc(C(=N)N)s3)s2)c1,-76.9% (active)
9,Cc1ccc(NC(=O)COC(=O)c2ccc(S(=O)(=O)N3CCCCCC3)cc2)cc1,92.9%
10,CC(=O)OC[C@H]1OC(Sc2sc(C(=O)c3ccc(Br)cc3)c(N)c2-c2nc3ccccc3s2)[C@H](OC(C)=O)[C@@H](OC(C)=O)[C@@H]1OC(C)=O (stereo partly specified),71.5%
11,CCCCCCCCCCCCCCCCCc1nccn1CCO,91.5%
12,COc1cc(/C(Cl)=C/C=C/C(=O)c2c(C)[n+]([O-])c3ccc(Cl)cc3[n+]2[O-])cc(OC)c1OC,-11.2% (active)
13,O=C1C(Nc2ccc(Cl)cc2)=C(I)C(=O)c2ncccc21,-72.3% (active)
14,CCOP(=O)(OCC)/C(C#N)=C/c1c(C)[nH]c2ccccc12,99.7%
15,C1CCCCNCCC1,98.6%
16,CCN1CCN(CC(=O)Nc2nc3ccc(NCc4ccc(C)cc4)cc3s2)CC1,68.2%
17,O=C1C(=O)c2cc([N+](=O)[O-])ccc2-c2ccccc21,-96.2% (active)
18,CCC(=O)N1C/C(=C/c2ccc(OC)cc2)C(=O)/C(=C/c2ccc(OC)cc2)C1,-25.6% (active)

row,Compound,growth
1,COc1ccc(C2=NN(C=O)C(c3ccc(Oc4nc5c(c(=O)n(C)c(=O)n5C)n4C)c(OC)c3)C2)cc1 (stereo unspecified),73.6%
2,Oc1ccc2ccccc2c1C1NN=C(c2ccccc2)S1 (stereo unspecified),3.89% (active)
3,COc1ccc(-c2cc(=O)oc3ccc(Cl)cc23)cc1F,26.5%
4,CCC[C@H](N[C@@H](C)C(=O)N1[C@H](C(=O)O)C[C@@H]2CCCC[C@@H]21)C(=O)OCC,101%
5,COc1ccc(-c2[nH]nc(N)c2-c2cc(OC)c3c(c2)OCO3)cc1,33.5%
6,COc1ccc(/C=C2\CCCC3=C2NC(N)=NC3c2ccc(OC)cc2)cc1 (stereo unspecified),-5.61% (active)
7,C=C(C)C(=O)O[C@H]1C[C@@]2(C)OC(=CC2=O)/C(C)=C\[C@H]2OC(=O)C(=C)[C@H]12,-52.5% (active)
8,O=C(CCl)N(c1ccccc1)c1ccccc1,104%
9,CCc1cc2n(n1)-c1ncc(C(=O)OC)cc1Oc1ccccc1-2,95.2%
10,CSc1ccc(-c2n[nH]nc2-c2cc3ccccc3s2)cc1,54%
11,CCOC(=O)C1=CN(C)C=C(C(=O)OCC)C1c1cc(Br)c(OCC)c(OC)c1,62.1%
12,COC(=O)/C=C1/CCC2C3CCC4=CC(=O)C(Br)CC4(C)C3C(=O)CC12C (stereo unspecified),13.9%
13,O=C(O)c1cn(-c2ccccc2)nc1-c1ccc(O)cc1,98.3%
14,O=NN(Cc1cccnc1)C(=O)NC1CCCCC1,104%
15,C[C@@H]1O[C@@H](O[C@H]2[C@@H](OC(=O)[C@]34CCC(C)(C)C[C@H]3C3=CC[C@@H]5[C@@]6(C)C[C@H](O)[C@H](O[C@@H]7O[C@H](CO)[C@@H](O)[C@H](O)[C@H]7O)[C@@](C)(CO)[C@@H]6CC[C@@]5(C)[C@]3(C)C[C@H]4O)OC[C@@H](O)[C@@H]2O)[C@H](O)[C@H](O[C@@H]2OC[C@@H](O)[C@H](O[C@@H]3OC[C@](O)(CO)[C@H]3O[C@@H]3OC[C@@H](O)[C@H](O)[C@H]3O)[C@H]2O)[C@H]1O[C@@H]1OC[C@](O)(CO)[C@H]1O,-24.2% (active)
16,Nc1cc(F)ccc1NC(=O)c1ccc(NC(=O)C/C=C/c2cccnc2)cn1,-27.4% (active)
17,O=C1C=CC(=O)N1Cc1ccco1,65.4%
18,O=c1cc(N2CCOCC2)oc2c(-c3ccc4c(c3)OCCO4)csc12,-4.24% (active)
